For some of these results: Entries with a potency or affinity are not part of this list.
Key:
Set-up in all cases: scale not given: direction of the effect not stated beside the values
[1] = molecular target: Protein translocase subunit SecA (Escherichia coli (strain K12)) (UniProt P10408); experiment: Assay to Identify E. coli SecA ATPase Inhibitors; format: functional; details: 30 µM
[2] = molecular target: T1, Ubiquitin-activating enzyme e1, putative (Leishmania donovani (strain BPK282A1)) (UniProt E9BSI1); experiment: Leishmania donovani Ubiquitin Activating Enzyme (LdE1); format: functional; details: 30 µM
T1 sequence (whole entry): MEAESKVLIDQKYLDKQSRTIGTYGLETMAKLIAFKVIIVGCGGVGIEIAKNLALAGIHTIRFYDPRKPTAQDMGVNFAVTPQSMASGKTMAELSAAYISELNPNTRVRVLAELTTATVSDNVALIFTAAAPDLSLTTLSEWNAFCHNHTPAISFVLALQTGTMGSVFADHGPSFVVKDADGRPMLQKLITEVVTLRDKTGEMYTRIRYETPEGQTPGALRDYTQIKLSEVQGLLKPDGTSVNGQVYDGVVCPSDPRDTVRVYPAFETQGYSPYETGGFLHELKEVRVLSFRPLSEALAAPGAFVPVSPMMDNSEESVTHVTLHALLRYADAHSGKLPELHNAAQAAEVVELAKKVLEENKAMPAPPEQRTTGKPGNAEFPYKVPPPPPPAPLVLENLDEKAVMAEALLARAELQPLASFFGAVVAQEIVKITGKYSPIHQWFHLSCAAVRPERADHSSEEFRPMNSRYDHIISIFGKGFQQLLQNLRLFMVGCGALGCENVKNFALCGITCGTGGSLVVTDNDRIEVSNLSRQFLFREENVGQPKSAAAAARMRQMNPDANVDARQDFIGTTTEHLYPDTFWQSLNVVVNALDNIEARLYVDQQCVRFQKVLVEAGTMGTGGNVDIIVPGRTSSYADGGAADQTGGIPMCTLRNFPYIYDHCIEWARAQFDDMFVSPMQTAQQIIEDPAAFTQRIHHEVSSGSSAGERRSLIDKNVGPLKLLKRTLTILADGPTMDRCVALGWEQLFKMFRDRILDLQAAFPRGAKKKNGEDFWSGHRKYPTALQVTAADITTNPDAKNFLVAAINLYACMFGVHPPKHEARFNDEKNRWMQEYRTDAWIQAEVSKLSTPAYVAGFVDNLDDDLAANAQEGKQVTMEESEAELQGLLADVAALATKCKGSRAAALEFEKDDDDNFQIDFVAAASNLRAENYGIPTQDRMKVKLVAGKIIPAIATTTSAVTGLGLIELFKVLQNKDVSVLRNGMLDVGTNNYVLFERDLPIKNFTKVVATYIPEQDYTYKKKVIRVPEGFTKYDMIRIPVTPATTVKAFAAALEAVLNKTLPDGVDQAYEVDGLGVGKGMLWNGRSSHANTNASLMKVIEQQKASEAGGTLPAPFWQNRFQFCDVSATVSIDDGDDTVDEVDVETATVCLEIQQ

[3] = molecular target: AMP-activated protein kinase, AMPK (Homo sapiens) (UniProt P54646+O43741+P54619+Q9UGJ0+Q9Y478+Q13131+Q9UGI9); experiment: AMP-dependent Kinase enzyme assay. An in vitro enzyme assay that detects ADP turnover that is directly proportional to AMPK activity. This uses naive AMPK that is activated during the assay with MK-8722; format: functional; details: 30 µM
[4] = molecular target: Sialic acid-binding Ig-like lectin 9 (Homo sapiens) (UniProt Q9Y336); experiment: Hs-Siglec9 ALPHAscreen SOP 20170721; details: 10 µM
Chain of Sialic acid-binding Ig-like lectin 9 (Homo sapiens) (Q9Y336 whole entry): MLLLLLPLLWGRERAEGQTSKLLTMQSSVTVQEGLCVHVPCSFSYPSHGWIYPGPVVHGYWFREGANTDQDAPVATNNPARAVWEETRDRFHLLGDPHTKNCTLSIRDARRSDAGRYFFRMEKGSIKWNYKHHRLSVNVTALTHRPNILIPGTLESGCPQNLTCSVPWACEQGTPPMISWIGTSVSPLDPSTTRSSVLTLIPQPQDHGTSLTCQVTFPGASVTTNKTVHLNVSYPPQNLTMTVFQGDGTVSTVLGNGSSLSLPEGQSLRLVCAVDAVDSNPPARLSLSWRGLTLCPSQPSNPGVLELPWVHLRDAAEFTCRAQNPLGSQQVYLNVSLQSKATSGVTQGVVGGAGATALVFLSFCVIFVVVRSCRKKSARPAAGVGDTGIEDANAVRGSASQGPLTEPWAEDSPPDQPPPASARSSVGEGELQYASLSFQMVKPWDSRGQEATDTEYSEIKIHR

Trypanosoma cruzi = experiment: Trypanosoma cruzi phosphomannomutase and mannose-1-phosphate guanylyltransferase assay; format: functional; details: 10 µM
[5] = molecular target: T2, Arginase-2, mitochondrial (Homo sapiens) (UniProt P78540); experiment: in vitro enzyme assay to detect the production of urea directly proportional to the activity of Arginase II; format: functional; details: 33.3 µM; also: in the data most compounds retested in dose-response had high values
T2 sequence (whole entry): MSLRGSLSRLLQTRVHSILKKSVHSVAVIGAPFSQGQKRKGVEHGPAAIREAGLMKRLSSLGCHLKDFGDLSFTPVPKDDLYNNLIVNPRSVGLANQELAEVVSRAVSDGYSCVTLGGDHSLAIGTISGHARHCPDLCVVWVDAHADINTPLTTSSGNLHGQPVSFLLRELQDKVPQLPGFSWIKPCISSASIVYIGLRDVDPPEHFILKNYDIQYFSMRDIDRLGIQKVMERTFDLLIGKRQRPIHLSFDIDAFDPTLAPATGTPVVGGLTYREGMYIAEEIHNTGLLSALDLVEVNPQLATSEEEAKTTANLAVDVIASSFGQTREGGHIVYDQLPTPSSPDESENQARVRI

[6] = molecular target: T3, Proteasome subunit beta (Trypanosoma cruzi) (UniProt O96673); experiment: Trypanosoma cruzi proteasome chymotrypsin-like activity (TcProtChymo) assay.; also: in the data most compounds retested in dose-response had high values; format: functional; details: 9.37 µM
T3 sequence (whole entry): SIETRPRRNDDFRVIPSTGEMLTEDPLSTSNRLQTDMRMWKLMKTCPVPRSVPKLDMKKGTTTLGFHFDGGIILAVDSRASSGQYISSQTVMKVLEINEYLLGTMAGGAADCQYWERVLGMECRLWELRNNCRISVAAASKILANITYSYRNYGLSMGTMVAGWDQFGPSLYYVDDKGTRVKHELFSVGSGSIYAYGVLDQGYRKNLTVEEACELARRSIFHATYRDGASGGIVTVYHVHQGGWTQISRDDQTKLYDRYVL

Homo sapiens = species on record: Homo sapiens; experiment: To identify inhibition of the IFN signalling (Jak-Stat) pathway via expression of an eGFP reporter gene under the control of an IFN-stimulated response element (ISRE) containing MxA promoter.; format: functional; details: 30 µM
[7] = molecular target: T4, Tyrosyl-tRNA synthetase, putative (Trypanosoma cruzi (strain CL Brener)) (UniProt Q4DSP6); experiment: Trypanosoma cruzi tyrosyl tRNA synthetase (TcYRS) _High Tyrosine SOP; format: functional; details: 30 µM; also: in the data most compounds retested in dose-response had high values
T4 sequence (whole entry): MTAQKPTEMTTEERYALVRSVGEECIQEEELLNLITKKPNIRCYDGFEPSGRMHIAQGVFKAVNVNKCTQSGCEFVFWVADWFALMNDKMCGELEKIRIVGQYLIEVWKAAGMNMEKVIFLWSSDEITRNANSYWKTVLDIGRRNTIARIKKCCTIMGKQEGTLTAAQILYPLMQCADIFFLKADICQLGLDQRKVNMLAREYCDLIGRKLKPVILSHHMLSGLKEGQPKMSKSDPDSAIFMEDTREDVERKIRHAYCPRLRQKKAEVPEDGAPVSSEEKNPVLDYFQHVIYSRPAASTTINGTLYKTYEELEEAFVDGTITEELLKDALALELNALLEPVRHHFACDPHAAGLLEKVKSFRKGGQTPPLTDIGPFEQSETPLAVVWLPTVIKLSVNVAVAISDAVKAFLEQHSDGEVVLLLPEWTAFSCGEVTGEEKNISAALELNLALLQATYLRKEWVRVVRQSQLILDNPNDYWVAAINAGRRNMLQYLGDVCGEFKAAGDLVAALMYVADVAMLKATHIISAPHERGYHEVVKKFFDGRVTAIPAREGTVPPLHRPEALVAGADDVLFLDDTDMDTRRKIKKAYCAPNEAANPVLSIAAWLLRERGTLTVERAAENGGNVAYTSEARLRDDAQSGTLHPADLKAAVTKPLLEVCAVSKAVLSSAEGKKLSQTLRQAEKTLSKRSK

[8] = molecular target: T4, Tyrosyl-tRNA synthetase, putative (Trypanosoma cruzi (strain CL Brener)); experiment: Trypanosoma cruzi tyrosyl tRNA synthetase (TcYRS) SOP; format: functional; details: 30 µM
[9] = molecular target: Chromo domain-containing protein 1 (Saccharomyces cerevisiae (strain ATCC 204508 / S288c) (Baker's yeast)) (UniProt P32657); experiment: ScCHD-1 Enzyme Inhibition Assay; format: functional; details: 30 µM; also: in the data most compounds retested in dose-response had high values
Chain of Chromo domain-containing protein 1 (Saccharomyces cerevisiae (strain ATCC 204508 / S288c) (Baker's yeast)) (P32657 whole entry, the tested form may be a part): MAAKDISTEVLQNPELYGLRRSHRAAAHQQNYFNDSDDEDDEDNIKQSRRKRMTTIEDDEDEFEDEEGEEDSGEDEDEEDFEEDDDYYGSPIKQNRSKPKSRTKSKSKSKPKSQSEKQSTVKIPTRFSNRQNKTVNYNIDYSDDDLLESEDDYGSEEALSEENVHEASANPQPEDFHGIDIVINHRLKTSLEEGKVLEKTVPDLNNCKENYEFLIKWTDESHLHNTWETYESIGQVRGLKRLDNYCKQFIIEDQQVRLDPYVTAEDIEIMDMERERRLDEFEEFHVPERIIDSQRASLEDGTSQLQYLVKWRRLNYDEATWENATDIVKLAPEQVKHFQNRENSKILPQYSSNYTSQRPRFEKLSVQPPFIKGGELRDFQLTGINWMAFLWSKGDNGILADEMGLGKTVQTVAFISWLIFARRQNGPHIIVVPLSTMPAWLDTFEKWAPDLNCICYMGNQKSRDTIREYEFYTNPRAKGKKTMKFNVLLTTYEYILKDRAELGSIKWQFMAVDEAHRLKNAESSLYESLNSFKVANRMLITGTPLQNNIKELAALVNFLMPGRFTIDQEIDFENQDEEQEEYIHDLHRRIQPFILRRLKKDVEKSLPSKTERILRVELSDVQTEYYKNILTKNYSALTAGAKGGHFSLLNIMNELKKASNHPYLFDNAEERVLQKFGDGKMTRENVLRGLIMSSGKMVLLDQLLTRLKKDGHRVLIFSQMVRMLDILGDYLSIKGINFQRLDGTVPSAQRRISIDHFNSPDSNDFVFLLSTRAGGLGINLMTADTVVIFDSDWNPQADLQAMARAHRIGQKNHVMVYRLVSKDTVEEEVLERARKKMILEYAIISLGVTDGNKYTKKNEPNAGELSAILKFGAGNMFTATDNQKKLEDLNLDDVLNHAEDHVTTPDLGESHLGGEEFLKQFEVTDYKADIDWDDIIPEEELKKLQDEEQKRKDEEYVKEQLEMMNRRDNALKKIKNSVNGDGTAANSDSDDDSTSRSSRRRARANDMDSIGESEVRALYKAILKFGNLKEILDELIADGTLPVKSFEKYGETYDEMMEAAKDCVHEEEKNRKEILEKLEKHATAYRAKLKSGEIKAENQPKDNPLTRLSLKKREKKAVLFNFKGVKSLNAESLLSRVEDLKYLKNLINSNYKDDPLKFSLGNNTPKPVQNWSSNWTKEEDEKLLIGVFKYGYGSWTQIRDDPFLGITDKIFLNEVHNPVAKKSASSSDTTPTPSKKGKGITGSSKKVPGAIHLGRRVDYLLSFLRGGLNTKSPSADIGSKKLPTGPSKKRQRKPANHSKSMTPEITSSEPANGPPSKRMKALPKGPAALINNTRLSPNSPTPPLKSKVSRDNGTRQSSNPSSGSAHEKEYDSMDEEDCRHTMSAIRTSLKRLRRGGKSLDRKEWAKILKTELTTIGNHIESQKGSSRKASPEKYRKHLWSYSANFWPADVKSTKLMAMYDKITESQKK

Chain of Protein translocase subunit SecA (Escherichia coli (strain K12)) (P10408 whole entry): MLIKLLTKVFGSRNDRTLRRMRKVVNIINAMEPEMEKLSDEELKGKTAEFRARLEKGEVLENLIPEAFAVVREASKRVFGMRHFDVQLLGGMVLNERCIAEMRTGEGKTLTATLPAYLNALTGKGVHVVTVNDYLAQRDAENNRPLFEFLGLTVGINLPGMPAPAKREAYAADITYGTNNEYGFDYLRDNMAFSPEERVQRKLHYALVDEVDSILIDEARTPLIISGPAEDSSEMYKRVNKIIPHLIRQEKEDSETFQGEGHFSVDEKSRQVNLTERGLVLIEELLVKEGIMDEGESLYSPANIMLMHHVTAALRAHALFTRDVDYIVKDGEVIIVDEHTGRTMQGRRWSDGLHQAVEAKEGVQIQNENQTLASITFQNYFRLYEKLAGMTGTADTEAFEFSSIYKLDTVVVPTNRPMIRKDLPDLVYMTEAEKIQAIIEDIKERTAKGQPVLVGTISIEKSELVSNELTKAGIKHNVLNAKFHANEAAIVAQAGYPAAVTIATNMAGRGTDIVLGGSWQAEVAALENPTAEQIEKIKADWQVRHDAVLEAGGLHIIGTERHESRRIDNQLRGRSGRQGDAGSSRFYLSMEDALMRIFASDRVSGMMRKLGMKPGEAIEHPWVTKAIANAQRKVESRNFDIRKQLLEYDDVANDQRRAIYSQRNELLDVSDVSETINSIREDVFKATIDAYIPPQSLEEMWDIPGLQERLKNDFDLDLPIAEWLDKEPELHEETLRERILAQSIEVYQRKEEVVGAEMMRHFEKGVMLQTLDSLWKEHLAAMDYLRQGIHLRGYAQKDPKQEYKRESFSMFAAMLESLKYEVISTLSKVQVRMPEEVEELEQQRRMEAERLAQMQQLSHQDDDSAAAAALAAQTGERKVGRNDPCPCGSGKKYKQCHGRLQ

SMILES	Percent Effect [1]	Percent Effect [2]	Percent Effect [3]	Percent Effect [4]	Percent Effect (Trypanosoma cruzi)	Percent Effect [5]	Percent Effect [6]	Percent Effect (Homo sapiens)	Percent Effect [7]	Percent Effect [8]	Percent Effect [9]
CC(C)n1ccnc1C1CCCN(c2ccnc3ccccc23)C1 (stereo not drawn)	-5.45%	2.67%	3.66%	2%	-0.487%	-1.04%	1.57%	53.9%	7.1%	6.17%	-6.66%
COCc1n[nH]/c(=N/C(=O)COc2cnc(C)cc2O)s1	-1.58%	-5.26%	2.8%	1.24%	-6.33%	-1.18%	9.3%	-1.08%	3.19%	5.2%	-4.33%
COCC1CN(Cc2ccc(C)o2)Cc2cn(C)nc21 (stereo not drawn)	-1.58%	10.7%	-0.404%	16.5%	-0.965%	-18.5%	5.13%	-4.89%	10.4%	20%	-7.5%
FC(F)(F)c1cc(N2CCc3ncnc(NC4CC4)c3CC2)ncn1	-1.41%	13.3%	11.7%	-4.57%	-3.86%	-57.5%	14.4%	10.9%	5.21%	-5%	-8.14%
CC(NC(=O)NCc1cc[nH]n1)c1ccc2c(c1)CCC(=O)N2 (stereo not drawn)	-3.48%	13%	-2.39%	10.7%	5.43%	0.712%	4.9%	4.17%	4.85%	21.9%	-9.64%
CN(C)C(=O)N1CCC2(CCCN(Cc3cnn(C)c3)C2)C1 (stereo not drawn)	-3.04%	0%	12%	1.42%	-2.83%	0.955%	19%	-3.73%	1.08%	5.13%	-0.435%
CCOc1ccc(Cl)cc1CNCCCn1ccnc1	-0.524%	6.67%	7.15%	-7.03%	-5.5%	-9.68%	19%	11%	-2.12%	5.13%	-11.2%
CCn1ccnc1CN1CCN(CCOc2ccccc2OC)CC1	-1.18%	0%	-0.305%	3.72%	6.39%	4.21%	8.19%	7.16%	0.49%	7.32%	-2.76%

Reference: ChEMBL document CHEMBL3988442, “University of Dundee, Small-Polar-MMV Screening Library” (2021)
